B2AR arrestin: qHTS assay of beta-arrestin-biased ligands of beta2-adrenergic receptor. Beta-2 adrenergic receptor (Homo sapiens), P07550. Potency, µM (highest dose often 46.1 µM), for the others: at the top dose activation, usual class: activators. beta-arrestin recruitment to beta2AR, cell-based reporter. 330,000 compounds, 0.02% hits;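 further: potency means the concentration at half of the fitted maximal effect; 0% = DMSO controls and full agonism = EC100 isoproterenol or metaproterenol; nearly all actives have a fitted effect of over 65% in size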
D3 antag: qHTS of D3 Dopamine Receptor Antagonist: qHTS. D(3) dopamine receptor (Homo sapiens), P35462. D3R cells, DiscoveRx beta-arrestin luminescence, antagonist mode; stronger effect = lower value. 360,000 compounds, 2.5% hits. max response, negative = inhibition, %; in the data active means max response below about -50%; inconclusive means no clear call, values can overlap the other calls; further: on the % scale 0 is the no-effect control and ±100 the full control effect
Target sequence (P35462 whole entry, looked up): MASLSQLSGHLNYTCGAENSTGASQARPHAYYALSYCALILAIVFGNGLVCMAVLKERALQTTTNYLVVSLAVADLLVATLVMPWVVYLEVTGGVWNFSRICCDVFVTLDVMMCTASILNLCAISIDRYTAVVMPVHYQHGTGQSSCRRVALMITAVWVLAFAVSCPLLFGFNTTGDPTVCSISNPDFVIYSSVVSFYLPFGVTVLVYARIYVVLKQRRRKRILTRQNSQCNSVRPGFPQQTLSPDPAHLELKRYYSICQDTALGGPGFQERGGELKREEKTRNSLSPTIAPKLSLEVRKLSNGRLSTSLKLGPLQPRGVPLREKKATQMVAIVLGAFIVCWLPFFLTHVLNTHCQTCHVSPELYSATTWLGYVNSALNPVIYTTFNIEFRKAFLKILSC
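Cells plated overnight at 1500 cells/well, then exposed to library compounds with dopamine controls for 90 minutes at 37 degrees C. DiscoveRx reagent added for 30–60 minutes at room temperature; luminescence read, quantitative HTS format.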
BRCA1 expr act: qHTS Assay to Identify Small Molecule Activators of BRCA1 Expression. AID 624202, 2012. MCF7-BRCA1-FFLuc reporter, luminescence, 48 h; response scale: scaled: vehicle 0%, 10 µM genistein 100%. Potency, µM (highest dose often 46.1 µM), for inactives: at the highest dose activation, actives largely listed as activators. 380,000 compounds, 1.1% hits; further: potency means the concentration at half of the fitted maximal effect; nearly all actives have a fitted effect of over 80% in size
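Compounds are tested at multiple concentrations on MCF7 BRCA1-luciferase reporter cells seeded at 2000 per well; after 48 h, a single luminescence end-point is taken and curves fitted to the normalized data.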
DRD3 agonist: qHTS of D3 Dopamine Receptor Agonist: qHTS. D3R DiscoveRx beta-arrestin cells, luminescence, 90 min. AID 652048, 2013. 410,000 compounds, 0.58% hits. D(3) dopamine receptor (Homo sapiens), P35462. max activation, %; in the data active means max activation above about 30%; further: 0% is about no effect
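Agonist-mode cell screen: cells plated at 1500/well and incubated overnight at 37 °C, then exposed to library compounds for 90 min at 37 °C. Detection reagent was added for 30–60 min at room temperature, and luminescence was read.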
RGS4 inhibitor: Inhibitors of Regulator of G Protein Signaling (RGS) 4: qHTS; Regulator of G-protein signaling 4 (Homo sapiens), P49798; Transcreener GDP fluorescence polarization, RGS4-accelerated GTP hydrolysis; Potency, µM (top dose mostly 114 µM), for the others: at the highest dose activity change, negative = inhibition, actives largely listed as inhibitors; 390,000 compounds, 0.039% hits; AID 504845, 2011; further: potency means the concentration at half of the fitted maximal effect; on the % scale 0 is the no-effect control and ±100 the full control effect; nearly all actives have a fitted effect of over 75% in size
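MLSMR compounds (23 nl, pin-transferred) preincubated 10 min at room temperature with a 500nM (2x) first reagent, then RGS4 at 900nM (2x) plus Transcreener GDP mix added; fluorescence polarization (620/688 nm) read before and after 90 min at 30 °C.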
PTHR1 ag: qHTS for PTHR1 Agonists: Primary Screen. 410,000 compounds, 0.075% hits. Potency, µM (series often up to 115 µM), for the others: at the top dose activation, usual class: activators. HEK293 GP2 PTHR1 cells, GloSensor cAMP luminescence, 1 h. Parathyroid hormone/parathyroid hormone-related peptide receptor (Homo sapiens), Q03431; further: potency means the concentration at half of the fitted maximal effect; nearly all actives have a fitted effect of over 55% in size
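HEK-293-derived GP2 cells expressing PTHR1 and a GloSensor cAMP reporter, 3,000/well, plated overnight, given luciferin plus IBMX (each 0.5 mM as added) for 1 h at 37 °C, then compound for 1 h at 37 °C. Luminescence was read after 15 min at room temperature.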
Numbers without * were called inactive; [ ] = dose if it differs, or a comment. Only some compounds are listed: those with a hit (about 3.7% of all), similar ones and a draw of the others. Unless noted, the call rests on the fitted dose curve; in most records, active means well fitted curve in the direction sought with a large enough effect; inconclusive means small, poorly fitted or top-dose-only effect, or another doubt; inactive means no such curve, though single readings can be large; an effect the other way counts as inactive or inconclusive.

Screening O=C(Nc1ccc(C(=O)N2CCCC2)cc1)c1ccccc1F returned B2AR arrestin 0%, D3 antag -8, BRCA1 expr act 53%, DRD3 agonist -21, RGS4 inhibitor -31% and PTHR1 ag -13%[57.5 µM].
Screening CCN1CCN(Cc2ccc(NC(=O)c3cc(NC(=O)c4cc5cccc(OC)c5o4)cc(OC)c3)cc2C(F)(F)F)CC1 returned B2AR arrestin 0%, D3 antag -58*, BRCA1 expr act -87%, DRD3 agonist -10, RGS4 inhibitor inconclusive and PTHR1 ag -23%.
Screening Cc1ccn2c(C=O)c(-c3ccc(F)cc3)c(C=O)c2c1 returned B2AR arrestin 0%, D3 antag -19, BRCA1 expr act -9%, DRD3 agonist 0, RGS4 inhibitor -2% and PTHR1 ag -16%.
For CC(NS(=O)(=O)c1cccc(Cl)c1)C(=O)Nc1ccc(-c2nc3ccccc3s2)cc1 (stereo unspecified) the results were B2AR arrestin 0%, D3 antag 0, BRCA1 expr act 32%, DRD3 agonist 20, RGS4 inhibitor -2% and PTHR1 ag -17%.
`CCCC(=O)Oc1ccc(-c2nccc(C(OC)OC)n2)cc1` gave B2AR arrestin 0%, D3 antag 15, BRCA1 expr act 26%, DRD3 agonist -3, RGS4 inhibitor -6% and PTHR1 ag -1%.
For O=C(CNC(=O)c1ccccc1F)OCc1nc2ccccc2s1 the results were B2AR arrestin 0%, D3 antag 16, BRCA1 expr act 4%, DRD3 agonist 5, RGS4 inhibitor -22% and PTHR1 ag -7%.
`CCNC(=S)N1CCN(c2nc(-c3ccc(F)cc3)cs2)CC1` gave B2AR arrestin -1%, D3 antag -2, BRCA1 expr act 17%, DRD3 agonist 3, RGS4 inhibitor -14% and PTHR1 ag -93%.
For Cc1ccc(S(=O)(=O)CC(O)COc2ccc(F)cc2Cl)cc1 (stereo unspecified) the results were B2AR arrestin 0%, D3 antag -64*, BRCA1 expr act 8%, DRD3 agonist -9, RGS4 inhibitor 19% and PTHR1 ag -19%.
For Brc1ccc(-c2nnc(Cc3ccccc3)o2)cc1 the results were B2AR arrestin 1%, D3 antag -1, BRCA1 expr act 11µM*, DRD3 agonist 2, RGS4 inhibitor 16% and PTHR1 ag -39%.
`Cc1ccc(SC[C@H](Cc2ccccc2)N2CCN(CCc3ccccc3)CCC2=O)cc1` gave B2AR arrestin 0%, D3 antag -58*, BRCA1 expr act 3%, DRD3 agonist -60, RGS4 inhibitor 11% and PTHR1 ag -45%.
For OC(CNC1Cc2ccccc2C1)COc1ccc(F)cc1 (stereo unspecified) the results were B2AR arrestin -1%, D3 antag -64*, BRCA1 expr act 3%, DRD3 agonist -29, RGS4 inhibitor 27% and PTHR1 ag inconclusive.
Screening O=c1oc2ccccc2nc1/C=C(\O)c1ccccc1 returned B2AR arrestin 0%, D3 antag -13, BRCA1 expr act 3.5µM*, DRD3 agonist -3, RGS4 inhibitor 5% and PTHR1 ag inactive.
Screening CSCCC(NC(=O)c1ccco1)C(=O)NC1CCC(C)CC1 (stereo unspecified) returned B2AR arrestin 13%, D3 antag 1, BRCA1 expr act 3.5µM*, DRD3 agonist 5, RGS4 inhibitor 5% and PTHR1 ag -7%.
`Cc1ccc([N+](=O)[O-])cc1NC(=O)CN1CCC(C)CC1` gave B2AR arrestin -1%, D3 antag -84*, BRCA1 expr act -8%, DRD3 agonist -12, RGS4 inhibitor -5% and PTHR1 ag inactive.
